Test results published in PubChem BioAssay (NCI).
Compounds without any hit were thinned out: in the full panel of roughly 83,000, 20% have a hit.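 A percent growth of 40 corresponds to 60% growth inhibition; 0 means no net growth; -100 means all cells died. Active threshold: below 10.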 Values without a mark were called inactive. Calls of active or inactive are those of the source.

Key:
Experiment in all cases: NCI-60 one-dose screen, 48 h (100 = growth as untreated, 0 = no growth, -100 = all killed)
Settings in all cases: 10 µM unless noted
[1] = test system: DU-145 prostate
[2] = test system: K-562 leukemia
[3] = test system: MALME-3M melanoma
[4] = test system: MDA-MB-231 breast
[5] = test system: RXF 393 renal
[6] = test system: SF-268 CNS
[7] = test system: SF-295 CNS
[8] = test system: SF-539 CNS
[9] = test system: UACC-257 melanoma
[10] = test system: M14 melanoma
[11] = test system: HCT-15 colon
[12] = test system: HT29 colon
[13] = test system: SNB-75 CNS
[14] = test system: SNB-19 CNS
[15] = test system: U251 CNS
[16] = test system: PC-3 prostate
[17] = test system: SK-MEL-5 melanoma
[18] = test system: UACC-62 melanoma
[19] = test system: LOX IMVI melanoma
[20] = test system: SK-MEL-28 melanoma

Row | Compound | growth [1] | growth [2] | growth [3] | growth [4] | growth [5] | growth [6] | growth [7] | growth [8] | growth [9] | growth [10] | growth [11] | growth [12] | growth [13] | growth [14] | growth [15] | growth [16] | growth [17] | growth [18] | growth [19] | growth [20]
1 | CC1=C(SCC(=O)OCCCCCC(C)C)C(=O)c2ccccc2C1=O | 109% | 81.1% | 116% | 83.5% | 94.2% | 96.4% | 101% | 88.8% | 104% | 96.8% | 89.3% | 106% | 91.1% | 91.1% | 92% | 68.8% | 91.8% | 86.2% | 93.2% | 110%
2 | CNC(=O)c1cc(-n2ccc3cc(NC(=O)Nc4ccc(N5CCN(C)CC5)c(C(F)(F)F)c4)ccc32)ccn1 | 86.5% | -53.3% (active) | 2.37% (active) | 61.5% | -27.7% (active) | 83.4% | -47.2% (active) | 1.48% (active) | 72.2% | 59% | 23.8% | 0.845% (active) | 56.3% | 83.1% | 46.6% | 60.8% | 79% | 98.7% | -72.8% (active) | -85.6% (active)
3 | Cc1ccc(C)c(NC2=C(Cl)C(=O)c3nc(C)ccc3C2=O)c1 | -76.4% (active) | 1.06% (active) | -52.4% (active) | -14.5% (active) | -43.5% (active) | -1.66% (active) | -24.1% (active) | -95.1% (active) | -87.7% (active) | -55.8% (active) | -60.9% (active) | 86.4% | 63.2% | 17.1% | 1.85% (active) | 9.58% (active) | -96.8% (active) | -35.2% (active) | -69.5% (active) | -11.6% (active)
4 | CCC(=C(c1ccc(OCCN(C)C)cc1)c1ccc(OCCN(C)C)cc1)c1ccc(Cl)cc1 | -28.8% (active) | -16.7% (active) | -83.7% (active) | -79.5% (active) | -85.4% (active) | -37.1% (active) | -72.2% (active) | -82.8% (active) | -69.8% (active) | -66.3% (active) | -74.8% (active) | -38.9% (active) | 17.7% | -39.8% (active) | -64.5% (active) | -12.1% (active) | -95.8% (active) | -73.6% (active) | -98.1% (active) | -83.3% (active)
5 | Cc1ccc2c(n1)C(=O)C(Cl)=C(Nc1ccc(C(C)C)cc1)C2=O | 16.2% | 0.714% (active) | -33.9% (active) | -41% (active) | -93.6% (active) | 77.1% | 82.8% | 96.2% | -70.3% (active) | 25.6% | -60.1% (active) | 102% | 109% | 75.4% | 70.2% | 54% | 37.3% | 86.3% | -66.3% (active) | 6.95% (active)
6 | CNCCN(C)c1ccc(Nc2cc(NC3CC3)n3ncc(C#N)c3n2)cc1NC(C)=O | 17.5% | 10.7% | -5.08% (active) | -6.44% (active) | -24.5% (active) | 7.24% (active) | 12% | 6.65% (active) | 8.4% (active) | -20.6% (active) | 9.77% (active) | 16.4% | -24.3% (active) | 10.1% | 5.12% (active) | – | -1.54% (active) | -24.9% (active) | -25.7% (active) | 13%
7 | NC(=O)c1ncn2c(=O)n(CCF)nnc12 | 38.6% | 26.7% | 72.8% | 66.8% | 96.6% | 57.3% | 34.7% | 63.9% | 80.9% | 33.9% | 80.4% | 57.4% | 50.6% | 96.1% | 93.7% | 71.6% | 92.5% | 49.6% | 26.1% | 87%
8 | O=C(/C=C/Nc1ccc(S(=O)(=O)Nc2ncccn2)cc1)c1ccc(N=Cc2c(O)[nH]c3ccccc23)cc1 | 116% | 97.1% | 127% | 99.9% | 113% | 112% | 105% | 102% | 101% | 109% | 104% | 106% | 102% | 112% | 103% | – | 98.1% | 108% | 102% | 118%
9 | CCCN1C=C/C(=C\C(=O)n2ccc3ccccc32)c2ccccc21 | 87.7% | 56.9% | 104% | 76.2% | 97.6% | 96.4% | 83.1% | 88.2% | 102% | 95.4% | 80.3% | 74.7% | 90.8% | 94.5% | 90.3% | – | 82.1% | 68.9% | 78.7% | 90.6%
10 | NC1=NC2(CCCC2)N(c2ccc(S(=O)(=O)Nc3nccs3)cc2)C(N)=N1 | 111% | 96.5% | 101% | 100% | 104% | 105% | 104% | 95% | 101% | 108% | 100% | 109% | 112% | 100% | 104% | 102% | 100% | 98.9% | 99% | 105%
11 | CCN(CC)c1ccc(/C=N/NC(=O)c2ccc(NS(C)(=O)=O)cc2)cc1 | 37.9% | 14.8% | 15.5% | 43.2% | 12.3% | 32% | 11.4% | 18.6% | -4.47% (active) | 0.0523% (active) | 20.4% | 32.1% | 73.3% | 39.2% | 31.1% | – | 4.46% (active) | 12.3% | 9.94% (active) | 23.8%
12 | CC(C)Sc1nc(-c2ccccc2)c(C#N)c(N2CCOCC2)n1 | 83.1% | 62.4% | 36.5% | 63.7% | 45.7% | 79% | 51.1% | 50.2% | 97.5% | 96.9% | 80.2% | 71.8% | 9.58% (active) | 69% | 44.8% | 82% | 95.5% | 91.7% | 35.6% | 88.6%
13 | CCOC(=O)c1ccccc1NC1=C(Cl)C(=O)c2nc(C)ccc2C1=O | 112% | 89.6% | 107% | 90.3% | 102% | 99.2% | 110% | 96.1% | 99.2% | 109% | 91.7% | 112% | 81.1% | 92.8% | 104% | – | 99.9% | 95% | 98.7% | 107%
14 | O=C(CCCCCCNC(=O)C(O)(O)C(F)(F)F)Nc1ccc(-c2ccccc2)cc1 | 12% | 9.55% (active) | 3.09% (active) | 25% | -45% (active) | -4.51% (active) | -32.1% (active) | 19.7% | 14.8% | 20.7% | 9.19% (active) | 4.75% (active) | 40.4% | 15.2% | -3.64% (active) | – | -41.5% (active) | -61.4% (active) | -77.4% (active) | 5.07% (active)
15 | Cn1cc(C2=C(c3coc4cc(Br)ccc34)C(=O)NC2=O)c2ccccc21 | 108% | 27.4% | 104% | 87.8% | 66.3% | 83.5% | 86.9% | 69.5% | 100% | 68.7% | 37.3% | 51.7% | 10.5% | 90.7% | 83.7% | – | 89.6% | 60.1% | 69.2% | 88.6%
16 | Fc1cc(F)cc(NNC(=S)c2ccccc2)c1 | 58% | 29.4% | 85.3% | 66.5% | -11% (active) | 55% | 52.5% | 66.6% | 73.8% | 30.2% | 28.2% | 101% | 70.9% | 61.7% | 28.9% | 22% | 46.2% | 31.8% | 44.8% | 48.9%
